YB-1 expr inh = inhibitors of YB-1 gene expression, primary screen, cell-based, fluorescence; U2OS, qRT-PCR YB-1 vs CDIP delta delta Cp, 16 h; hits give high values; zero = DMSO, each unit about twofold; delta delta Cp (YB-1 minus CDIP) (test concentration not listed); 0.37% of 30,000 active; AID 434959, 2010;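 active = delta delta Cp rounded down to an integer at or above 3, about 3 SD of DMSO wells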;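 note: higher means less YB-1 transcript or more CDIP transcript relative to DMSO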
PD-1 reversal = activators reversing PD-1 mediated T-cell inhibition, primary screen, luminescence, primary human CD4 T cells, PD-L1 beads; CellTiter-Glo 96 h; 29,000 tested, under 10 active; AID 2316, 2010; activation, % (concentration not given with the values); call rule not given here;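 note: 0% = median vehicle wells and 100% = positive control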
MITF inhib = inhibitors of MITF, primary screen, MITF inhibitor project, cell-based, luminescence | TRPM1 promoter luciferase, 24 h | inhibition, % (test concentration not listed) | AID 2240, 2010 | 0.28% of 37,000 active; in the data active = inhibition above about 85%; inconclusive = no clear call, values can overlap the other calls; inactive = below about 68%;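 note: human melanocyte line stably carrying TRPM1 promoter luciferase reporter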
NOMO-1 viab = NOMO-1 AML cell viability reduction, primary screen, STK33 inhibitor project, CellTiter-Glo luminescence; inhibition, % (concentration not given with the values); 7.5% of 37,000 active; NOMO-1 AML viability, 72 h; in the data active = inhibition above about 80%; inconclusive = no clear call, values can overlap the other calls
U2OS ROS induce = ROS inducers in U2OS cancer cells, primary screen, cell-based, H2DCF-DA fluorescence; U2OS ROS induction; ROS induction (% of piperlongumine), % at 10 µM; 2% of 46,000 active; AID 624156, 2012; in the data active = ROS induction above about 79%, passing the limit was not always enough; inconclusive = no clear call, values can overlap the other calls;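 note: 0% = DMSO vehicle median and 100% = reference compound median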
* = called active by the depositor; ? = inconclusive; nt = no result given. The entries come from a sample that favours hits as a whole.

SMILES	YB-1 expr inh	PD-1 reversal	MITF inhib	NOMO-1 viab	U2OS ROS induce
COC(=O)/C=c1\sc2n(c1=O)CCN=2	nt	nt	nt	nt	15
COc1ccc(CN(C)C[C@H]2Oc3ccc(NC(=O)Nc4ccc(OC)cc4)cc3CC(=O)N([C@H](C)CO)C[C@H]2C)cc1	0.22	nt	5	-7	2
CCOc1ccc(C(Nc2cccnc2)c2cc(Cl)c3cccnc3c2O)cc1 (configuration not stated)	nt	nt	53	115*	nt
O=C(CS(=O)c1ccc(C(F)(F)F)cc1[N+](=O)[O-])Oc1ccc(Cl)cc1 (configuration not stated)	nt	-12	0	110*	34
C[C@@H]1CN([C@H](C)CO)C(=O)c2cccc(NC(=O)Nc3ccc4c(c3)OCO4)c2O[C@@H]1CN(C)Cc1ccc(Oc2ccccc2)cc1	0.072	nt	-2	32	14
C[C@H]1CN([C@@H](C)CO)C(=O)c2cccc(NC(=O)c3cnccn3)c2O[C@@H]1CN(C)S(=O)(=O)c1ccccc1	-0.064	2	-20	-20	-13
CSc1ccc(S(=O)(=O)NCc2ccccn2)cc1	nt	-1	-20	13	-7
C[C@@H]1CN([C@@H](C)CO)C(=O)c2cccc(NC(=O)c3ccncc3)c2O[C@@H]1CN(C)Cc1ccc(Oc2ccccc2)cc1	0.15	0	-12	9	3
COc1ccc(N=Cc2c(O)ccc3oc4c(c23)CCCC4)cc1	-0.16	0	10	99*	21
CN(C)C(=O)N1CCC(C(=O)NCCC2=CCCCC2)CC1	nt	nt	nt	nt	-16
COc1ccc(OC)c(NC(=O)COc2ccc3c(=O)c(Oc4ccccc4Br)coc3c2)c1	nt	-4	95*	37	nt
CSc1nc2sc3c(c2c2nnc(SCC(=O)Nc4ccccc4)n12)CCC3	nt	-4	80	129*	58
C[C@H](CO)N1C[C@H](C)[C@@H](CN(C)Cc2ccc(-c3ccccc3)cc2)Oc2ccc(NC(=O)Cc3ccccc3)cc2C1=O	-0.0095	-5	-6	19	274*
O=C1CC(c2ccccc2)Oc2ccccc21 (configuration not stated)	0.19	nt	-4	-4	-3
Cc1ccc(C(C)C)cc1OCC(O)Cn1c(C)nc2ccccc21 (configuration not stated)	nt	-8	55	105*	8
CC1CN(c2nc3ccccc3nc2SCC(=O)Nc2ccccc2)CC(C)O1 (configuration not stated)	-1.1	-2	-12	88*	22
CC1=CC=C(C=O)C(C)(C)C1OC(=O)/C=C(\C)CO (configuration not stated)	-0.42	0	7	5	9
COc1c(Cl)cc(C(=O)Nc2sc3c(c2C(=O)NCc2cccnc2)CCCC3)cc1Cl	nt	nt	-25	36	nt
Cc1ccc(C2CC(=O)NC(SCC(=O)OC(C)C)=C2C#N)cc1 (configuration not stated)	nt	nt	nt	nt	-9
COc1cc2c(cc1OC)[C@@H]1C(=O)c3ccc4c(c3O[C@@H]1CO2)CCC(C)(C)O4	0.21	nt	?	44	8
C[C@@H]1CN([C@@H](C)CO)C(=O)c2cc(NC(=O)C3CCCCC3)ccc2O[C@@H]1CN(C)Cc1ccc(C(=O)Nc2ccccc2N)cc1	-0.12	-2	2	109*	-5
O=C(NCc1ccccc1)C1CCCN(C(=O)N2CCOc3ccccc32)C1 (configuration not stated)	nt	nt	nt	nt	-18
C[C@@H]1CN([C@@H](C)CO)C(=O)c2cccc(NC(=O)Nc3ccc(F)cc3)c2O[C@@H]1CN(C)C(=O)Nc1cccc2ccccc12	-0.36	-4	9	96*	25

High-throughput results from PubChem.
